Among the data in PubChem BioAssay (NCI) are growth values, retold here.

SMILES strings stand for the structures. This is part of a sample that, as a whole, favours compounds with a hit. Of some 83,000 tested, about 20% had one in any assay.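 The endpoint reported here, percent growth, reads 100 for growth as untreated, 0 for no net growth and -100 for all cells dead.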 A number with no mark means an inactive call. The source made the active and inactive calls. How the source made its calls: active means growth percent below 10; inactive means the rest.

Test systems include RPMI-8226 leukemia; OVCAR-8 ovarian; OVCAR-5 ovarian; SK-OV-3 ovarian; IGROV1 ovarian; OVCAR-3 ovarian; HS 578T breast; NCI/ADR-RES ovarian; T-47D breast; BT-549 breast; MDA-MB-435 melanoma; SW-620 colon; MCF7 breast; HCT-116 colon; HCC-2998 colon; KM12 colon; OVCAR-4 ovarian; SR leukemia.
Holding throughout (experiment): NCI-60 one-dose screen, 48 h (100 = growth as untreated, 0 = no growth, -100 = all killed)
Holding throughout (conditions): 10 µM unless noted

Turning to `CNCc1cccnc1`, the growth in the test with RPMI-8226 leukemia was 101%; in the test with OVCAR-8 ovarian, 103%; in the test on OVCAR-5 ovarian, 114%; with SK-OV-3 ovarian, 106%; in the test with IGROV1 ovarian, 114%; with OVCAR-3 ovarian it was 115%. Moreover, the growth with HS 578T breast was 107%; with NCI/ADR-RES ovarian, 104%; in the test on T-47D breast it was 98.4%; in the test on BT-549 breast it was 124%; in the test on MDA-MB-435 melanoma it was 95.9%; with SW-620 colon, 107%. For the same compound, the growth with MCF7 breast is 105%; in the test with HCT-116 colon it was 107%; in the test on HCC-2998 colon it was 96.6%; in the test on KM12 colon, 104%.

For `CC1(C)N=C(N)N=C(N)N1c1ccc(CCCCc2ccc(Cl)c(S(=O)(=O)F)c2)c(Cl)c1`, the growth with RPMI-8226 leukemia was -24.2% (active); with OVCAR-8 ovarian, 5.53% (active); with OVCAR-5 ovarian, 44.9%; in the test on OVCAR-4 ovarian, 35.8%; with SK-OV-3 ovarian it was 57.4%; in the test with OVCAR-3 ovarian it was 29.5%. Besides, the growth was 75.3% in the test on HS 578T breast; 55.6% in the test on NCI/ADR-RES ovarian; 42.3% in the test with T-47D breast; 24.7% in the test with BT-549 breast; 24.6% with MDA-MB-435 melanoma; 24.4% in the test with SW-620 colon. For the same compound, the growth in the test with MCF7 breast was 19.1%; in the test on HCT-116 colon, 19.6%; in the test on HCC-2998 colon, 23.7%; in the test on KM12 colon, 15.2%.

Turning to `O=C(N/N=C/c1ccc(N(CCCl)CCCl)cc1)c1cccc2ccccc12`, the growth with SR leukemia is 24.2%; with RPMI-8226 leukemia, 73.9%; with OVCAR-5 ovarian it was 93%; in the test with OVCAR-4 ovarian, 88.5%; with SK-OV-3 ovarian, 69.1%; with IGROV1 ovarian it was 79.2%. The growth in the test on OVCAR-3 ovarian was 61.8%; in the test with HS 578T breast, 69.4%; in the test on NCI/ADR-RES ovarian, 72.9%; in the test with T-47D breast it was 73.3%; in the test with BT-549 breast, 67.4%; with SW-620 colon, 54.1%. Moreover, the growth in the test with MCF7 breast was 35.4%; in the test on HCT-116 colon, 48.1%; in the test on HCC-2998 colon, 87.7%; in the test on KM12 colon, 67.4%.

With `CC12CCC3C(C=CC4=C(N)C(=O)CCC43C)C1CCC2=O` (stereo not drawn), the growth in the test on SR leukemia is -18.1% (active); in the test on OVCAR-8 ovarian, 44%; with OVCAR-5 ovarian, 108%; in the test with OVCAR-4 ovarian it was 62%; in the test with SK-OV-3 ovarian, 120%; in the test on IGROV1 ovarian it was 49.5%. Besides, the growth in the test on OVCAR-3 ovarian was 64.6%; in the test with HS 578T breast, 113%; in the test with NCI/ADR-RES ovarian, 68.7%; in the test with T-47D breast, 73.7%; with BT-549 breast, 82.6%; in the test with SW-620 colon it was 15.4%. For the same compound, the growth with MCF7 breast is -16% (active); with HCT-116 colon, 6.15% (active); in the test on HCC-2998 colon it was 96%; in the test with KM12 colon, 39.5%.

Take `Brc1ccc2c(c1)c(-c1nc(-c3c[nH]c4ncccc34)cs1)cn2CCN1CCCCC1`: the growth in the test with SR leukemia was 16.2%; in the test on RPMI-8226 leukemia, 51.2%; in the test with OVCAR-8 ovarian, 83.5%; in the test with OVCAR-5 ovarian it was 109%; in the test on OVCAR-4 ovarian, 74.9%; with SK-OV-3 ovarian it was 103%. For the same compound, the growth with IGROV1 ovarian is 46.8%; in the test with OVCAR-3 ovarian, 85.1%; in the test on HS 578T breast, 76.7%; with NCI/ADR-RES ovarian, 75.2%; in the test on T-47D breast it was 66.2%; in the test on BT-549 breast it was 89%. Also, the growth is 76.9% with MDA-MB-435 melanoma; 58.4% with SW-620 colon; 47.1% with MCF7 breast; 51% in the test on HCT-116 colon; 38.9% in the test on HCC-2998 colon; 66.2% with KM12 colon.

As for `Cn1cccc1C1CC(=O)N(CCC[Se]C#N)C1=O` (stereo not drawn), the growth in the test on SR leukemia was 21.2%; with RPMI-8226 leukemia it was 64.4%; in the test on OVCAR-8 ovarian, -51.5% (active); in the test on OVCAR-5 ovarian it was 20.4%; with OVCAR-4 ovarian it was 31.2%; with SK-OV-3 ovarian, -15.7% (active). Also, the growth with IGROV1 ovarian was -44.1% (active); in the test with OVCAR-3 ovarian, -45.5% (active); in the test on HS 578T breast, -8.66% (active); with NCI/ADR-RES ovarian, -0.356% (active); in the test with T-47D breast, 71.7%; with BT-549 breast, -93.5% (active). Moreover, the growth is -6.27% (active) in the test on MDA-MB-435 melanoma; 56.7% in the test with SW-620 colon; 9.04% (active) with MCF7 breast; 2.78% (active) in the test with HCT-116 colon; 83.1% in the test on HCC-2998 colon; 12.3% in the test on KM12 colon.

Regarding `CC1=C([Te]c2ccc(O)cc2)C(=O)c2ccccc2C1=O`, the growth with SR leukemia was -14.8% (active); with OVCAR-8 ovarian, 13.6%; in the test on OVCAR-5 ovarian it was 11.8%; in the test on OVCAR-4 ovarian, -32.9% (active); in the test with SK-OV-3 ovarian it was -15.5% (active); with IGROV1 ovarian, -27% (active). Further, the growth in the test on OVCAR-3 ovarian was -63.7% (active); in the test with HS 578T breast it was 8.43% (active); in the test with NCI/ADR-RES ovarian, -2.79% (active); with T-47D breast it was -67.3% (active); in the test on BT-549 breast, -1.32% (active); in the test with MDA-MB-435 melanoma, -76.7% (active). Also, the growth with SW-620 colon is 3.05% (active); in the test on MCF7 breast, -4.83% (active); with HCT-116 colon, -63.4% (active); with HCC-2998 colon, -1.49% (active); with KM12 colon, 6.03% (active).

As for `CC(=O)O[C@H]1CC[C@H]2[C@@H]3CC=C4c5nc(-c6ccccc6)sc5CC[C@]4(C)[C@H]3CC[C@]12C`, the growth in the test with SR leukemia is 8.39% (active); in the test with RPMI-8226 leukemia, -37.3% (active); in the test on OVCAR-8 ovarian, 77.9%; in the test with OVCAR-5 ovarian, 75.9%; in the test on OVCAR-4 ovarian it was 87.2%; in the test with SK-OV-3 ovarian it was 94.5%. In addition, the growth was 97.2% in the test with IGROV1 ovarian; 64.2% in the test on HS 578T breast; 71.1% with NCI/ADR-RES ovarian; 52.4% in the test with T-47D breast; 64.8% with BT-549 breast; 59.2% with MDA-MB-435 melanoma. Moreover, the growth with SW-620 colon is 55%; in the test on MCF7 breast it was 67.7%; with HCT-116 colon, 51.2%; with HCC-2998 colon, 54%; in the test with KM12 colon, 42.3%.

For the compound `N#Cc1c(Br)n(C2OC(CO)C(O)C2O)c2ncnc(N)c12` (stereo not drawn), the growth in the test on OVCAR-8 ovarian is 35.2%; in the test with OVCAR-5 ovarian, 95.5%; in the test with OVCAR-4 ovarian, 75.3%; with SK-OV-3 ovarian, 78.3%; in the test on IGROV1 ovarian it was -35.1% (active); with HS 578T breast, 39.5%. For the same compound, the growth is 52.9% in the test on NCI/ADR-RES ovarian; 9.15% (active) in the test with T-47D breast; 73.5% in the test on BT-549 breast; 51.4% with MDA-MB-435 melanoma; 30.5% in the test on SW-620 colon; 40.3% in the test on HCT-116 colon. In addition, the growth was 83.7% with HCC-2998 colon and 34% in the test on KM12 colon.
